# This is a sample that favours compounds with a hit; in the whole collection about 17% have one here.
# TDP1 cell CPT = qHTS for Inhibitors of human tyrosyl-DNA phosphodiesterase 1 (TDP1): qHTS in cells in presence of CPT; chicken DT40 Tdp1-/-;hTDP1 cells + 20 nM CPT, ATP luminescence, 48 h; Potency, µM (series often up to 46.2 µM), usual class: inhibitors; actives 12% (n = 420,000); also: nearly all actives have a fitted effect of over 55% in size
#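 Chicken DT40 Tdp1-/- cells complemented with human TDP1, 400 cells/well, exposed to compounds plus 20 nM camptothecin for at least 48 h at 37 C; viability read as ATP content by CellTiter-Glo luminescence.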
# TGFb SMAD3 inh = qHTS for Inhibitors of TGF-b; HepG2 CAGA-GFP TGF-b/SMAD3 reporter, GFP fluorescence, 18 h; TGF-beta stimulated, 500 pg/mL final; Potency, µM (series often up to 46.1 µM), most hits filed as inhibitors; actives 1.2% (n = 410,000); AID 588855, 2011; also: nearly all actives have a fitted effect of over 65% in size
#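 First, reporter cells (HEPG2 CAGA-GFP) rested 2 h at 37 degrees C. Next, compounds were pinned in and TGF-beta added to 500 pg/mL final. After 18 h, GFP was imaged per cell and summed per well.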
# DT40 TDP1 no CPT = qHTS for Inhibitors of human tyrosyl-DNA phosphodiesterase 1 (TDP1): qHTS in cells in absence of CPT; AID 686978, 2013; DT40 Tdp1-/- hTDP1 cells, no CPT, ATP luminescence, 48 h; Potency, µM (doses to about 46.2 µM), usual class: inhibitors; actives 15% (n = 420,000); also: nearly all actives have a fitted effect of over 55% in size
#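 Camptothecin absent (DMSO only). Human TDP1-complemented DT40 knockout cells, 400 cells/well, 37 °C for minimum 48 hr; ATP measured via CellTiter-Glo, 30 min dark incubation, luminescence.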
# HT1080-NT tox = qHTS for induction of synthetic lethality in tumor cells producing 2HG: qHTS for the HT-1080-NT fibrosarcoma cell line; HT-1080-NT fibrosarcoma viability, CellTiter-Glo ATP luminescence, 48 h; AID 686970, 2013; actives 1.6% (n = 360,000); Potency, µM (titrated, usually from 46.1 µM), usual class: cytotoxic;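 also: NT is the 2HG producing partner of a matched IDH1 knockdown line; nearly all actives have a fitted effect of over 55% in size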
#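 Viability of the 2HG-overproducing fibrosarcoma line after 48 hours of compound exposure at 37 degrees C was determined by luminescence with CellTiter-Glo, and concentration-effect curves were then fitted and categorized.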
# HepG2 tox = qHTS for Inhibitors of TGF-b: Cytotox Counterscreen; HepG2 CAGA-GFP viability, ATP luminescence, 18 h; Potency, µM (top dose mostly 46.1 µM), hits mostly cytotoxic; actives 0.76% (n = 410,000); AID 588856, 2011
#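 HepG2 CAGA-GFP cells (1000/well, DMEM with 1% FBS) received compound, then TGF-beta at 500 pg/mL final, and were incubated 18 hours at 37 degrees C. Viability was read by CellTiter-Glo luminescence. Media-only wells were set as complete cell-killing and DMSO as no toxicity.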
# HT1080 IDH1KD tx = qHTS for induction of synthetic lethality in tumor cells producing 2HG: qHTS for the HT-1080-IDH1KD cell line | actives 2% (n = 360,000) | Potency, µM (top dose mostly 46.1 µM), hits mostly cytotoxic | AID 686971, 2013 | HT-1080 IDH1 knockdown viability, ATP luminescence, 48 h
#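 Using the IDH1-knockdown HT-1080 line run in the same batch and compound series as the NT line, viability after 48 h at 37 °C was determined by CellTiter-Glo luminescence and expressed as % activity.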
# Hits are given with their value; n = inactive; u = inconclusive; x = no result shown; [ ] = remark or other dose. Calls follow the shape of the dose curve; as a rule, active = well fitted curve in the direction sought with a large enough effect; inconclusive = small, poorly fitted or top-dose-only effect, or another doubt; inactive = no such curve, though single readings can be large; an effect the other way counts as inactive or inconclusive.
SMILES,TDP1 cell CPT,TGFb SMAD3 inh,DT40 TDP1 no CPT,HT1080-NT tox,HepG2 tox,HT1080 IDH1KD tx
O=C(CN1C(=O)CSc2ccc(S(=O)(=O)N3CCCCCC3)cc21)NCCc1ccccc1,u,n,23µM,n,n,n
Cc1ccc(S(=O)(=O)N2CCN(C(=O)COC(=O)C3(C)CC3(Cl)Cl)CC2)c(C)c1 (stereo not drawn),23µM,n,u,n[9.24 µM],n,n
CCOc1ccccc1C(=O)Nc1ccc2nc(N(CC)CC)cc(C)c2c1,21µM,n,21µM,x,n,x
O=[N+]([O-])/C=C\c1ccc(N2CCOCC2)cc1,14.6µM,u,16.4µM,20.6µM,n,14.6µM
COC(=O)c1ccc(Nc2nc(-c3ccc(C)cc3)nc3ccccc23)cc1,13µM,n,7.3µM,x,n,x
CC(C)(C)n1nc2c(c1NC(=O)COc1ccc3ccccc3c1)CS(=O)(=O)C2,n,n,u,n,n,n
Cc1ccc(/C=C(\C#N)C(=O)Nc2c(C)cccc2C)s1,u,n,20.6µM,n,n,n
COC(=O)c1ccc(OCC2c3cc(OC)c(OC)cc3CCN2C(=O)Cc2ccc(OC)c(OC)c2)cc1 (stereo not drawn),23µM,n,u,x,n,x
CCCCCCC[C@@H](C/C=C/CCC(=O)N(C)C/C(=C/Cl)C/C(=C\C(=O)N1C[C@H](O)CC1=O)OC)OC,9.2µM,16µM,9.2µM,23µM,n,u
CCC(=O)Nc1ccc2ccccc2c1,n,n,n,n,n,n
Cc1ccnc(NC(=O)CCC(=O)N(CC(=O)NCc2ccc(F)cc2)Cc2ccccc2)c1,n,n,u,n,n,n
CCOc1ccc(-c2cc(CCCC(=O)NCCc3ccccc3)no2)cc1,n,n,n,n,n,n
CCCN1CCN(CCCNC(=O)c2ccc3nc(N4CCCCC4)sc3c2)CC1,n,n,n,n,n,n
Cc1cc(C)cc(SCc2noc(C(=O)NCc3ccccc3)c2C(=O)NCc2ccccc2)c1,u,n,u,n,n,n
CC(C)C[C@H]1CN([C@@H](CC(C)C)CN2CCC[C@@H]2CN2C(=S)NC[C@@H]2Cc2ccc(O)cc2)C(=S)N1CC1CCCCC1,u,u,16µM,21µM,n,15µM
COc1ccc(OCc2cccc(C(=O)Nc3ccc(CN4CCCCC4)cc3)c2)cc1,u,u,u,n,n,n
O=C(NCc1ccccc1)c1ccc(NC(=O)c2nsc3ccccc23)cc1,u,n,u,x,n,x
O=C(CSC1=NCCN1)Nc1ccccc1[N+](=O)[O-],u,n,21µM,n,n,n
Cc1cccc(OCCCC(=O)Nc2ccc(Cl)c(S(=O)(=O)N3CCOCC3)c2)c1,23µM,u,12µM,n,n,n
CCOc1ccc2oc(=O)cc(CN3CCN(Cc4ccccc4)CC3)c2c1,u,n,23.1µM,u,n,n
CC1CCCC(NC(=O)COC(=O)c2ccc(Cl)nc2)C1C (stereo not drawn),n,n,n,n,n,n
COc1ccc(C(=O)N2CCN(CCc3ccccc3)CC2)cc1[N+](=O)[O-],u,n,n,n,n,n
Cc1c(C(=O)Nc2ccncc2)sc2nc(-c3ccc(F)cc3)cn12,7.31µM,n,5.17µM,u,n,u
O=c1c2ccccc2n(Cc2cccc(F)c2)c(=O)n1C1CCCC1,u,n,23µM,n,n,n
CCOC(=O)c1c(C)[nH]c(C)c1S(=O)(=O)N(C)CC(=O)N1CCN(c2ccc(OC)cc2)CC1,n,n,n,n,n,n
SMILES,TDP1 cell CPT,TGFb SMAD3 inh,DT40 TDP1 no CPT,HT1080-NT tox,HepG2 tox,HT1080 IDH1KD tx
CC1=CC(=O)C=C(C)C1=NOS(=O)(=O)c1ccccc1,1.3µM,u,2.06µM,u,n,20.6µM
CCOC(=O)N1CCc2c(sc(NCc3ccc(OCC)cc3)c2C(=O)Nc2ccc(OC)cc2OC)C1,u,u,u,x,n,x
CC1(C(=O)NS(=O)(=O)c2cccc(OC(F)F)c2)CCN1C(=O)c1ccco1 (stereo not drawn),n,n,n,n,n,n
CC1Cc2ccccc2N1C(=O)COC(=O)c1c2c(nc3ccccc13)CCCCC2 (stereo not drawn),8.2µM,n,12µM,n,n,n
CCn1cc(C(=O)NCCCOC)c(=O)c2cc(S(=O)(=O)N(C)C3CCCCC3)ccc21,n,n,u,n,n,n
CCCCNC(=O)c1nc(-c2cnc(C)cn2)oc1-c1ccc(Cl)cc1,u,x,u,n,x,n
CCc1nc(C)cn1S(=O)(=O)c1cc(Cl)c(OC)cc1Cl,u,u,u,n,n,n
Cc1ccc(C)c(N=Nc2nc3ccccc3n2C)c1,5.8µM,u,3.5µM,4µM,n,7.9µM
COc1cc(C2c3c(-c4ccccc4O)n[nH]c3C(=O)N2Cc2ccco2)cc(OC)c1OC (stereo not drawn),n,n,n,n,n,n
C/C(=N/NC(=O)C1COc2ccccc2O1)c1ccc(Br)s1 (stereo not drawn),n,n,n,u,n,n
COc1ccc(-n2c3c(c(=O)[nH]c2=O)C(NC(=O)c2ccncc2)(C(F)(F)F)C(=O)N3)cc1 (stereo not drawn),n,n,n,n,n,n
COCCCNc1c2c3c(cccc3[nH]c1=O)C(=O)c1ccccc1-2,14.6µM,n,16.4µM,u,n,u
O=S(=O)(/C=C/c1cccc(Br)c1)N1CCOCC1,n,n,n,n,n,n
COC(=O)[C@]12CCCCC=C1N(Cc1ccccc1)C(=O)[C@H](CC(=O)NCCc1ccccc1OC)C2,u,x,u,n,x,n
O=C(CC(c1cccs1)N1Cc2ccccc2C1=O)Nc1ccccc1F (stereo not drawn),u,n,20.6µM,x,n,x
CC(C)(C)OC(=O)N1CCC(c2nnc(SCc3ccccc3F)o2)CC1,x,n,x,x,n,x
Cc1nnc(N/N=C/c2cc([N+](=O)[O-])c(N3CCC(C)CC3)cc2N2CCC(C)CC2)n1N,n,n,u,n,n,n

# From PubChem
